The results in this text go back to PubChem BioAssay (NCI).

This is part of a sample that, as a whole, favours compounds with a hit. Of some 83,000 tested, about 20% had one in any assay.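 Cells were grown in 96-well plates and exposed to the test compound at a single concentration for 48 hours; results are reported as percent growth, with values below 10 considered active.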 Unmarked numbers belong to inactive results. The source made the active and inactive calls.

Among the test systems are NCI-H23 lung; NCI-H226 lung; NCI-H322M lung; HOP-62 NSCLC; NCI-H460 lung; HOP-92 NSCLC; NCI-H522 lung; A549/ATCC NSCLC; 786-0 renal; COLO 205 colon; DU-145 prostate; K-562 leukemia; MALME-3M melanoma; MDA-MB-231 breast; RXF 393 renal; SF-268 CNS; SF-295 CNS; SF-539 CNS; UACC-257 melanoma; M14 melanoma.
Assay in all cases: NCI-60 one-dose screen, 48 h (100 = growth as untreated, 0 = no growth, -100 = all killed)
What all share (details): 10 µM unless noted

With `CN1CCN(Cn2nc(-c3cc(Cl)cc(Cl)c3Cl)n(/N=C/c3ccc(Cl)cc3)c2=S)CC1`, the growth in the test on NCI-H23 lung was 92.5%; in the test with NCI-H226 lung, 104%; with NCI-H322M lung, 67.6%; with HOP-62 NSCLC, 95%; in the test on NCI-H460 lung it was 106%; with HOP-92 NSCLC it was 43.7%. The growth was 91.1% in the test with NCI-H522 lung; 94% in the test on A549/ATCC NSCLC; 89.1% with 786-0 renal; 118% in the test with COLO 205 colon; 102% in the test with DU-145 prostate; 73.9% with K-562 leukemia. The growth with MALME-3M melanoma is 101%; in the test on MDA-MB-231 breast, 83.8%; in the test on RXF 393 renal, 89.6%; in the test on SF-268 CNS, 117%; in the test with SF-295 CNS it was 102%; in the test with SF-539 CNS, 108%. Besides, in the test on UACC-257 melanoma, the growth is 93.6%.
For the compound `O=C1C(Cl)=C(Nc2cccc3cc4ccccc4nc23)C(=O)c2ccccc21`, the growth in the test on NCI-H23 lung is 54.7%; with NCI-H226 lung it was 67.2%; in the test with NCI-H322M lung, 51%; in the test with HOP-62 NSCLC, 45.9%; in the test with NCI-H460 lung, 18.2%; in the test with HOP-92 NSCLC, 74.9%. The growth was 22.3% with NCI-H522 lung; 29.8% in the test on A549/ATCC NSCLC; 50.1% in the test with 786-0 renal; 12% in the test on COLO 205 colon; 44% with DU-145 prostate; 27.9% in the test on K-562 leukemia. Besides, the growth is 48.9% in the test on MALME-3M melanoma; 44% with MDA-MB-231 breast; 65.2% with RXF 393 renal; 45% with SF-268 CNS; 53.8% in the test on SF-295 CNS; 40.7% in the test on SF-539 CNS. Besides, the growth in the test on UACC-257 melanoma was 45.6%.
For `S=C=NP1(N=C=S)=NP(N=C=S)(N=C=S)=NP(N=C=S)(N=C=S)=NP(N=C=S)(N=C=S)=N1` (stereo not drawn), the growth was 97.7% in the test with NCI-H23 lung; 94% in the test with NCI-H226 lung; 80.9% in the test on NCI-H322M lung; 85.4% with HOP-62 NSCLC; 111% in the test with NCI-H460 lung; 93.2% in the test with HOP-92 NSCLC. Besides, the growth with NCI-H522 lung is 72.2%; in the test on A549/ATCC NSCLC it was 79.2%; in the test with 786-0 renal, 89.4%; in the test on COLO 205 colon it was 118%; in the test on DU-145 prostate, 113%; with K-562 leukemia, 86.4%. The growth is 91.4% in the test with MALME-3M melanoma; 105% in the test on MDA-MB-231 breast; 109% in the test on RXF 393 renal; 103% with SF-268 CNS; 97.8% in the test on SF-295 CNS; 94.7% with SF-539 CNS. In the test with UACC-257 melanoma, the growth was 94.8%.
Take `COc1ccc(-c2nn(-c3ccc(NC(=O)c4cc(Cl)cc(Cl)c4)cc3)cc2-c2ccncc2)cc1Cl`: the growth was 83.7% in the test with NCI-H23 lung; 98.4% in the test on NCI-H226 lung; 88.6% in the test on NCI-H322M lung; 59.9% with HOP-62 NSCLC; 38.3% in the test with NCI-H460 lung; 84.6% with HOP-92 NSCLC. In addition, the growth in the test with NCI-H522 lung was 87.6%; with A549/ATCC NSCLC it was 53.1%; with 786-0 renal it was 3.68% (active); in the test on COLO 205 colon, 46.9%; with DU-145 prostate it was 76.6%; in the test with K-562 leukemia it was 12%. Also, the growth is 89.9% in the test on MALME-3M melanoma; 25.1% with MDA-MB-231 breast; -66.8% (active) with RXF 393 renal; 63.5% in the test with SF-268 CNS; -28.5% (active) with SF-295 CNS; 47.8% with SF-539 CNS. For the same compound, the figures for the growth in the test with UACC-257 melanoma and in the test on M14 melanoma were 85% and 42.9%, respectively.
In the case of `COc1cc(C(=O)C[n+]2ccccc2)ccc1OC(C)=O`, the growth is 106% in the test on NCI-H23 lung; 96.3% in the test with NCI-H226 lung; 106% with NCI-H322M lung; 94.6% in the test with HOP-62 NSCLC; 99% with NCI-H460 lung; 91.5% in the test with HOP-92 NSCLC. Besides, the growth in the test on NCI-H522 lung was 98%; with A549/ATCC NSCLC it was 98.3%; in the test with 786-0 renal it was 90.9%; in the test on COLO 205 colon, 104%; in the test on DU-145 prostate it was 106%; with K-562 leukemia, 101%. The growth is 105% with MALME-3M melanoma; 102% with MDA-MB-231 breast; 92% with RXF 393 renal; 98.4% in the test with SF-268 CNS; 97.4% with SF-295 CNS; 94.3% in the test on SF-539 CNS. The growth in the test with UACC-257 melanoma was 95.4%.
Consider `CCCCCCCC(=O)SCC/C=C/[C@@H]1CC(=O)NCc2nc(cs2)C2=N[C@@](C)(CS2)C(=O)N[C@@H](C(C)C)C(=O)N1`, for which the growth in the test on NCI-H23 lung was 16.5%; in the test on NCI-H226 lung, 3.64% (active); in the test on NCI-H322M lung it was 1.39% (active); in the test with HOP-62 NSCLC, 12.1%; in the test on NCI-H460 lung, 9.84% (active); in the test on HOP-92 NSCLC, -10.5% (active). Moreover, the growth with NCI-H522 lung is -27.4% (active); in the test on A549/ATCC NSCLC it was 0.822% (active); in the test with 786-0 renal it was 17.2%; with COLO 205 colon it was -71.8% (active); in the test on DU-145 prostate it was 10.9%; with K-562 leukemia, 6.8% (active). Also, the growth in the test on MALME-3M melanoma was 10.8%; in the test on MDA-MB-231 breast, 11.4%; in the test on RXF 393 renal, -52.8% (active); in the test with SF-268 CNS, 18%; in the test with SF-295 CNS, 2.96% (active); with SF-539 CNS, 25%. In the test with UACC-257 melanoma, the growth was -19.6% (active).
In the case of `COc1cccc(-c2nc3sccn3c2-c2ccnc(NCCNC(=O)Nc3cccc(C(F)(F)F)c3)n2)c1`, the growth is 83.8% in the test on NCI-H23 lung; 94.9% in the test with NCI-H226 lung; 81.3% in the test with NCI-H322M lung; 98.9% in the test on HOP-62 NSCLC; 45.1% in the test on NCI-H460 lung; 92.4% in the test on HOP-92 NSCLC. For the same compound, the growth in the test on NCI-H522 lung is 47.7%; with A549/ATCC NSCLC it was 44.4%; in the test on 786-0 renal, 65.6%; in the test on COLO 205 colon, 57.6%; in the test on DU-145 prostate, 79.8%; with K-562 leukemia it was 39.9%. Also, the growth in the test on MALME-3M melanoma was 85.1%; in the test on MDA-MB-231 breast it was 43.7%; in the test with RXF 393 renal, 6.3% (active); in the test with SF-268 CNS, 62.3%; in the test on SF-295 CNS, 37.7%; in the test on SF-539 CNS, 77.9%. Besides, in the test on UACC-257 melanoma, the growth is 69.5%.
As to `CC(=O)Nc1ccc(OC(=O)c2ccccc2O)cc1`, the growth in the test with NCI-H23 lung was 99.5%; in the test on NCI-H226 lung it was 106%; with NCI-H322M lung it was 111%; with HOP-62 NSCLC, 99.8%; with NCI-H460 lung it was 106%; in the test on HOP-92 NSCLC, 85%. In addition, the growth in the test with NCI-H522 lung is 106%; with A549/ATCC NSCLC, 102%; with 786-0 renal, 107%; with COLO 205 colon, 108%; in the test on DU-145 prostate, 110%; with K-562 leukemia it was 88.1%. Moreover, the growth with MALME-3M melanoma is 105%; in the test with MDA-MB-231 breast, 108%; with RXF 393 renal, 114%; in the test with SF-268 CNS, 106%; with SF-295 CNS, 95.3%; in the test on SF-539 CNS, 108%. For the same compound, the growth with UACC-257 melanoma was 111%.
